Test results from ChEMBL document CHEMBL3988442, “University of Dundee, Small-Polar-MMV Screening Library” (2021).
The campaign covered roughly 38,000 compounds. About 1,200 (3.2%) showed an effect of 50% or more. The median lay at about -58%. Only a selection was taken, and strong results are over-represented in it overall.

system: Plasmodium falciparum; assay: Calibr Malaria Delayed Death Assay SOP; type: functional, organism-based; set-up: scale not given: in the data most compounds retested in dose-response had high values; settings: concentration 4.99e-06 (unit not given; other assays of the set use mol/L)

Compound	Percent Effect [%]
O=C(O)C(F)(F)F.O=S(=O)(C1CC1)N1CCO[C@H]2[C@@H](Oc3cccnc3)CC[C@@H]21	-17.81
Nc1cc(-c2ccc(C(=O)O)cc2O)c2cc[nH]c2n1	-36.07
Cn1cncc1CN1CCC2(CC1)CCN2c1ncccn1	-81.78
COc1cccc(CN(C)C(=O)CN2CC(n3nc(C)cc3C)C2)c1	62.45
COc1cccc(S(=O)(=O)NC(=O)CC2CCCO2)c1 (centres undefined)	-80.63
CNc1oc(-c2ccc(S(=O)(=O)N(C)C)o2)nc1C#N	-61.71
COc1ccc(CNCC2CCN(c3ccccc3OC)C2)cc1O (centres undefined)	21.41
Cc1cc(C)n(CCCN(C)C(=O)C2COc3ccccc3C2)n1 (centres undefined)	-44.86
Cc1ccc(C(F)(F)F)cc1NC(=O)C1CCCN1 (centres undefined)	-141.5
O=C(NCc1ccco1)[C@@H]1CCO[C@@H]2CCN(c3ncccn3)C[C@H]21.O=C(O)C(F)(F)F	-31.43
COc1ccc(C(=O)N(CCO)Cc2ccccc2)c(OC)n1	-39.82
Clc1ccc(CN2CCCC(Cn3cncn3)C2)c2ncccc12 (centres undefined)	63.13
CSCc1cc(F)ccc1CNCc1ccncc1	-80.12
O=C(NC1CC1)C1CCN(c2cccc(C(F)(F)F)n2)CC1	78.5
Cc1nc2c(c(NCC(O)c3ccccc3Cl)n1)CCNCC2 (centres undefined)	26.14
CC1CN(C)CCN1C(=O)c1ccn(-c2ccc(F)cc2)n1 (centres undefined)	-53.04
Cc1ccc(OCC(=O)NC2CCN(S(C)(=O)=O)CC2)cc1	-121.3
CC(C)n1cnnc1CN(C)C(=O)C1CCCN(C2CCN(C)CC2)C1 (centres undefined)	-93.39
CN1CCCC(CNS(=O)(=O)N2CCc3ccccc3C2)C1 (centres undefined)	77.6
CC[C@@H](C)[C@@H](N)C(=O)Nc1cccc(-c2cnc(NCCO)nc2)c1	-39.72
CN(C)S(=O)(=O)N1C[C@@H]2COC[C@]2(COc2ccccn2)C1.O=C(O)C(F)(F)F	-16.81
CCc1c(C)nc2ccccc2c1N1CCC(C(=O)NC)CC1	51
CCOc1cccc(C(C)NC(=O)N2CCC(C(N)=O)CC2)c1 (centres undefined)	-34.65
COc1cccc(CN2CCCCCC2c2cccs2)c1OC (centres undefined)	-76.96
CC(=O)Nc1ccc(SCCCC(=O)NCC2CCCO2)nn1 (centres undefined)	-99.67
COc1ccc(CN2CC[C@H](c3nnc(-c4ccco4)o3)C2)cc1	-19.38

Compound	Percent Effect [%]
Cc1cc(Cl)ccc1S(=O)(=O)NCC(C)N1CCN(C)CC1 (centres undefined)	73.33
Cn1c(CN2CCOCC2)cc(=O)c(O)c1CN1CCOCC1	-232.2
Cc1nc(CN(C)C2CCN(Cc3nc4c(F)cccc4[nH]3)C2)no1 (centres undefined)	-2.567
O=C(O)C(F)(F)F.O=C(O)C(F)(F)F.c1cncc(C2COC3(CCN(Cc4nccs4)CC3)C2)c1 (centres undefined)	-1.865
Cc1ccc(CNC(=O)CN(C)CC2CCN(CCO)CC2)s1	-11.16
CC(C)(C)CN1CCCC12CCN(S(=O)(=O)c1ccccc1)C2.O=C(O)C(F)(F)F (centres undefined)	29.05
N#Cc1ccc(F)c(CNc2ccc(F)cc2OCCO)c1	-1.485
CC(=O)N1CCC(c2nc3ccc(-c4ccnn4C)cn3n2)CC1.O=C(O)C(F)(F)F	-57.67
Brc1ccc(CN2CCC(NCc3ncc[nH]3)CC2)cc1	82.48
COCc1nn(C(C)C)c2c1CCN(Cc1ccc(C)o1)C2.O=C(O)C(F)(F)F	-30.71
COc1cccn(CC(=O)N2CCC3(CCNCC3)C2)c1=O	-26.75
Cc1noc(C)c1CN1CC[C@H]2OCC[C@@]2(C(=O)NC2CCCC2)C1.O=C(O)C(F)(F)F	8.677
NS(=O)(=O)c1cnn(CCC(=O)N(C2CCCCC2)C2CC2)c1	-77.61
O=C(O)C(F)(F)F.O=C(c1cnccn1)N1CCCC2(CCN(Cc3ccsc3)C2)C1 (centres undefined)	-36.03
NCc1ccnc(Oc2ccccc2)c1	-83.78
O=C(NCCCn1ccnc1)c1cccnc1OCC(F)(F)F	-158.9
Cn1cc(C[C@H]2[C@H](O)CCN2Cc2ccncc2)cn1.O=C(O)C(F)(F)F.O=C(O)C(F)(F)F	-36.65
CCOc1ccccc1CN(CC)Cc1ccc(S(C)(=O)=O)cc1	-21.06
CCOc1cccc(COC(=O)c2cc(C)on2)n1	-20.94
CCCS(=O)(=O)N1CCOC2(CCCN(c3ccccn3)C2)C1.O=C(O)C(F)(F)F (centres undefined)	-72.32
COc1cc(CN2CCCC2c2cccc(F)c2)cc(OC)c1OC (centres undefined)	25.35
COc1ccc(C[C@H]2CN(c3nnc(C)s3)CC[C@@H]2OC)cc1.O=C(O)C(F)(F)F	-18.37
COc1cc(CN2CC(=O)N(c3ccc(C)cc3)CC2C)cc(OC)c1 (centres undefined)	43.44
O=C(NCCNc1ccc(Br)cn1)c1ccc(O)cc1	-25.48
CC(CN1CCOC1=O)NC(=O)c1cccc2cc[nH]c12 (centres undefined)	-144.8
CCC[C@H]1CN(S(=O)(=O)c2ccccc2)C[C@@H]1N	16.03

Compound	Percent Effect [%]
COC(=O)c1ncccc1N1CCC(C(O)c2ccccc2)CC1 (centres undefined)	-12.82
CN(C)[C@H]1COC[C@@H]2CN(Cc3ccc4c(c3)OCO4)C[C@@H]21.O=C(O)C(F)(F)F.O=C(O)C(F)(F)F	25.51
Cc1n[nH]c(C)c1NC(=O)Nc1cccnc1N1CCCC1	-5.845
CCN1CCCC(O)(CN(C)Cc2ccc(C)o2)C1 (centres undefined)	18.1
COc1ccc(S(=O)(=O)N2CCC(Cn3ccnc3)CC2)cc1	-82.14
Cc1cccc(S(=O)(=O)N2Cc3nccn3CC(CN(C)C)C2)c1 (centres undefined)	1.767
O=C(NC1CC1)C1CCCN(c2cccc(C(F)(F)F)n2)C1 (centres undefined)	11.64
CCN(CC)CCNS(=O)(=O)c1cccc(CSC)c1	83.08
OCC1(O)CCCN(Cc2ccccc2OCCc2ccccc2)CC1 (centres undefined)	64.9
O=C(c1cc(Br)ccc1Cl)N1CCN(Cc2ccco2)CC1	-2.5
CCOC[C@@H]1CC[C@H]2[C@H](CCN2C(=O)c2ccncc2F)O1	-16.41
O=C1CC(NS(=O)(=O)c2ccc3ccccc3c2)CN1 (centres undefined)	-65.16
CC(=O)c1cc2c(=O)[nH]c(=O)n(C)c2nc1C	-16.7
Cc1cc(N(Cc2ccccn2)C2CC2)n2nc(C(F)(F)F)nc2n1	-69.19
c1cnnc(N2CCCC2CNc2ncnc3c2CCC3)c1 (centres undefined)	-141.7
Cc1csc2c(N3CCC(NCCCc4ccncc4)CC3)ncnc12	63.19
CSc1ccc(OCCN2CCNC(=O)C2C)cc1 (centres undefined)	-33.67
Cc1ccc2[nH]c(CN3CC[C@@H](N4CCN(C)CC4)[C@H](O)C3)c(C)c2c1	-45.01
CN(C)CCN1CCC(NC2CSCCc3ccccc32)CC1 (centres undefined)	75.4
CC[C@H]1CN2CC[C@H]1C[C@@H]2CNCc1ccc(OC(F)(F)F)cc1	85.66
COc1ccc(C(=O)CCC(=O)NCc2ncc(C)s2)cc1F	-71.69
COc1ccc(F)c(CN2CCCC(O)(CNCC(C)(C)C)C2=O)c1 (centres undefined)	48.73
CS(=O)(=O)NC[C@]12COC[C@H]1CN(C(=O)CC1CCCC1)C2	-153.3
CCC(CO)N(CC=C(C)C)Cc1ccsc1 (centres undefined)	20.66
Cc1cnn(CCNCC(=O)NCCOc2ccc(Cl)cc2)c1	-0.9504
CC1CCN(c2nc3ncc4c(c3c(=O)[nH]2)CC(C)(C)CC4=O)CC1	-163.1

Compound	Percent Effect [%]
CNC(=O)C1(CCCc2ccncc2)CCN1.O=C(O)C(F)(F)F (centres undefined)	-123.5
CC(C)c1nncn1CCNC(=O)c1ccc(Cl)cc1O	-118.9
CSCc1ccc(C(=O)N2CCN(CC(C)O)CC2)cc1 (centres undefined)	-108.1
Cc1cc(=O)n2nc(Oc3ccc(C#N)cc3Cl)sc2n1	19.91
CC(C)Nc1nc2c(c(NC3CC3)n1)CCN(Cc1nccn1C)CC2.O=C(O)C(F)(F)F	75.38
Cc1ncsc1CNCC(C)c1nc2ccccc2o1 (centres undefined)	-88.91
Cc1cc(C)n(CC2CN(CC3CCCC3)CCO2)n1 (centres undefined)	-35.36
Cc1cccc(CN2CC3(CCN(C(=O)C4CC4)CC3)OCC2=O)n1	-86.74
O=C(O)C(F)(F)F.O=C([C@H]1C[C@H]2OCC[C@H]2N(Cc2ccoc2)C1)N1CCCCO1	-83.93
Cc1ccc(-c2cc(C(=O)NCCCc3csc(N)n3)[nH]n2)o1	18.73
Cl.NC(C(=O)N1CCSc2ccccc2C1)c1ccccc1 (centres undefined)	59.31
Cc1noc(C)c1CS(=O)(=O)CC(=O)N(C)Cc1cccc(F)c1	-32.62
O=C(NCCCN1CCOCC1)c1ccc(-n2ccc3ccccc32)s1	33.29
CCc1n[nH]c(C2CN(C(=O)COCC(F)(F)F)CCO2)n1 (centres undefined)	-109.1
NC(=O)c1ccccc1NC(=O)CCN1CCN(CCO)CC1	-1.535
N#Cc1ccccc1CN1CCCC(c2nccn2CC2CC2)C1 (centres undefined)	10.64
Cc1noc(CN(C)C2CCCN(Cc3noc(C4CC4)n3)C2)n1 (centres undefined)	-141.9
CC(C(=O)Nc1sccc1C(N)=O)N(C)CCOc1ccccc1 (centres undefined)	2.405
Cc1n[nH]c(C)c1CNc1nc(-c2ccco2)nc2c1CCNCC2	17
CC(O)CNCc1ccccc1C(F)(F)F.Cl (centres undefined)	-50.42
CNS(=O)(=O)c1cccc(C(C)NCc2ccc(C)c(C)c2)c1 (centres undefined)	61.29
Cc1cc(F)ccc1CN1CCCC(O)(CN2CCCC2)C1 (centres undefined)	66.53
CN(C)CC1(O)CCN(C(=O)c2cnc(-c3ccccn3)nc2)C1 (centres undefined)	-83.84
O=C(C[C@@H]1COC[C@H]2CN(Cc3cccnc3)C[C@@H]12)N1CCCC1.O=C(O)C(F)(F)F.O=C(O)C(F)(F)F	-138.8
C[C@]1(O)CN(Cc2ncccc2F)CC[C@@H]1Oc1cccc(F)c1	-43.28
CC(=O)NCCN1CCC(c2cccs2)CC1	2.442
